TEAD-YAP inh – TEAD-YAP interaction inhibition; inhibition, % at 9.12 µM; AID 1259422; HEK-TIYL cells, TEAD-Gal4/YAP UAS-luciferase luminescence; hit rate 1.4% among 640,000; in the data active = inhibition above about 32%;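 note: 0% = median of test compound wells and 100% = reference inhibitor wells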
MITF primary – inhibitors of human MITF; O75030; AlphaScreen MITF homodimerization, bead proximity signal; inhibition, % at 2.6 µM; hit rate 0.91% among 650,000; in the data active = inhibition above about 50%;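 note: 0% = vehicle wells with protein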
GPR151 ag – activators of human GPR151. Q8TDV0. PathHunter beta-arrestin GPR151 cells, luminescence. activation, % at 11.2 µM. hit rate 1% among 650,000; in the data active = activation above about 4.9%;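 note: 0% = median of compound wells and 100% = cells with positive control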
FBW7 act – activators of human E3 ligase FBW7. AlphaScreen FBW7–phospho-cyclin E peptide binding, activator screen. hit rate 0.13% among 650,000. normalized activity (activation), % at 26.1 µM. Q969H0; in the data active = normalized activity above about 1.9%;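 note: purified mutant Fbw7 with reduced substrate affinity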
Target sequence (Q969H0 whole entry, looked up): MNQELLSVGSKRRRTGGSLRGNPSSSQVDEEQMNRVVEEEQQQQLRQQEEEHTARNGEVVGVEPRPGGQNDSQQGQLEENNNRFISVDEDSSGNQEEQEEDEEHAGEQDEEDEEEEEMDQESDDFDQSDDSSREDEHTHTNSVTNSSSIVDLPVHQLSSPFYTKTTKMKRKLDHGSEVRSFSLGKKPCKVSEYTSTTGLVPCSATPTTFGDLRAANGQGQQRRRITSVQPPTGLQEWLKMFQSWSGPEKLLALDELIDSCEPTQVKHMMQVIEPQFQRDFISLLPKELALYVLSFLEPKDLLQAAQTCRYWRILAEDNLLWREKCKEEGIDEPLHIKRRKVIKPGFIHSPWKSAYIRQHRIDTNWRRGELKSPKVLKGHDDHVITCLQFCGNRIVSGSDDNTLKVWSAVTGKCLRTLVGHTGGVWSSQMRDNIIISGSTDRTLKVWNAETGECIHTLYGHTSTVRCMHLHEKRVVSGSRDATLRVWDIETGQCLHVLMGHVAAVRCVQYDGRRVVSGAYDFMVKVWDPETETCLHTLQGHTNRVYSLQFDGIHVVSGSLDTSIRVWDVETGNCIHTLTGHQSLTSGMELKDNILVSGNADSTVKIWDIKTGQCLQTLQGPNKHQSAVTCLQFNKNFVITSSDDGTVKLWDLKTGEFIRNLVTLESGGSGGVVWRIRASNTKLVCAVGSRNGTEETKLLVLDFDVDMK
MITF confirm – confirmation of human MITF inhibitors; hit rate 16% among 4,700; inhibition, % at 2.6 µM; AlphaScreen MITF homodimerization, biotin/His-MITF beads; AID 1259372; shares compounds with MITF primary;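 active = inhibition above a cutoff derived from the DMSO control wells, cut at about 28% in these data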;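 note: 0% = MITF dimer wells with DMSO only; inhibitors lower the bead chemiluminescence by keeping MITF from dimerizing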
AS interf DR – optically interferes with AlphaScreen signal in dose response | IC50, µM | hit rate 6% among 480 | shares compounds with MITF primary | AlphaScreen optical interference counterscreen, cell-free; call rule not given here
AS interf ctr – optically interferes with AlphaScreen signal; shares compounds with MITF primary; inhibition, % at 2.6 µM; hit rate 7.6% among 4,700; LysRS AlphaScreen counterscreen, signal interference, triplicate;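 active = inhibition above a cutoff derived from the DMSO control wells, cut at about 30% in these data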
Numbers without * were called inactive; · = not tested or not shown. Sampled rows, rich in hits. Any-hit rate of the full collection: about 3.5%.

SMILES	TEAD-YAP inh	MITF primary	GPR151 ag	FBW7 act	MITF confirm	AS interf ctr	others
C[C@H](O)[C@H]1NC(=O)[C@H]2CN(C(=O)NCc3ccccc3)CCN2C1=O	6	75*	-1	1	71*	-13	AS interf DR=>6.5
O=c1cc(Nc2ccc3c(c2)OCCO3)[nH]c(=O)n1-c1ccc(Cl)cc1	-5	-3	0	0	·	·
O=C(c1ccncc1)N1CCN(Cc2ccc3ccccc3c2)CC1	5	79*	1	0	-17	-5
O=[N+]([O-])c1ccc(CN2CCN(Cc3cccnc3)CC2)cc1	-4	64*	-1	0	-21	2
OC1C2CC3CN(C(=S)Nc4ccccc4)C1C3C2 (stereo not given)	-5	13	3	0	·	·
COc1ccccc1CN1CCC(N2CC(C)OC(C)C2)CC1 (stereo not given)	10	52*	0	0	-13	-5
CC(=O)Nc1ccc(N2CCN(C(=O)c3ccccc3)CC2)cc1	9	53*	2	0	-12	-3
Cc1ccoc1C(=O)NCC1CC(Cc2ccc(F)cc2)=NO1 (stereo not given)	-8	17	0	0	·	·
N#C/C(=C/c1ccco1)c1cccc(F)c1	2	68*	1	1	30*	17	AS interf DR=>6.5
O=C(CCC(=O)OCC(=O)c1ccc(Cl)c(Cl)c1)Nc1ccc(F)cc1	0	13	1	1	·	·
N#Cc1cc2c(nc1SCC(=O)Nc1ccccc1)CCCC2	-38	-7	-1	0	·	·
Cc1cccc(OCC(=O)N2CCN(S(=O)(=O)c3ccc(F)cc3)CC2)c1	-1	0	-1	0	·	·
CCC(C)(C)n1nnnc1CN1CCC(c2nc3ccc(C)cc3[nH]2)CC1	-6	37	-1	0	·	·
Cc1ccc(C(C)C)cc1OCCCCn1ccnc1	1	53*	2	0	8	8
Cn1cc(CNC2CCN(c3ccc(C(=O)NCc4ccccc4F)cc3)CC2)cn1	-3	15	0	1	·	·
CC(=O)Nc1cccc(NC(=O)CCc2ccccc2)c1	-19	2	0	0	·	·
CCCCN(C)CC(=O)Nc1cc(N(C)C)nc2ccccc12	4	24	1	0	·	·
CCN1CCN(CCCCOc2cccc(C(F)(F)F)c2)CC1	10	64*	0	0	7	7
COc1ccc(Br)cc1CN1CCN(C(=O)c2ccccc2F)CC1	-3	65*	-3	1	5	15
COc1cc2c(cc1OC)C(c1cc3cc4c(cc3[nH]c1=O)OCO4)N(C(=O)C1CC1)CC2 (stereo not given)	6	67*	0	0	4	11
CCC(=O)N1CCN(c2ccc(NC(=O)c3ccco3)cc2Cl)CC1	-24	-7	3	0	·	·
O=C(OC1CCCC1=O)c1ccc(Cl)c(S(=O)(=O)N2CCOCC2)c1 (stereo not given)	3	66*	-1	0	51*	8	AS interf DR=>6.7
COc1ccc(CCNC(=O)CN(c2ccc(Br)cc2)S(C)(=O)=O)cc1	-2	-6	0	0	·	·
Cc1ccc(N2C(=O)/C(=C\c3ccc(N(C)C)cc3)S(=O)(=O)C2c2cccc([N+](=O)[O-])c2)cc1C (stereo not given)	2	3	1	0	·	·
Cc1ccccc1CNC(=O)CN(c1cc(C(F)(F)F)ccc1Cl)S(C)(=O)=O	-17	3	0	0	·	·
CCOC(=O)c1c(CN(C)C)oc2ccc(O)cc12	15	16	0	0	·	·
COc1ccc(S(=O)(=O)N2CCC(N3CCN(C)CC3)CC2)cc1	5	73*	-1	0	2	6
Cc1ccc(N2C(=O)C3C(c4ccc(Cl)cc4Cl)OC4(C(=O)c5ccccc5C4=O)C3C2=O)cc1 (stereo not given)	-7	12	-1	0	·	·
